Key:
Details in all cases: Compound Concentration (nM):1000
GRK1 = system: GRK1
GRK2 = system: T1, GRK2
T1 construct: gene ADRBK1

GRK3 = system: T2, GRK3
T2 construct: gene ADRBK2

GRK4 = system: GRK4
GRK7 = system: GRK7
GSK3A = system: GSK3A
GSK3B = system: GSK3B
HASPIN = system: T3, HASPIN
T3 construct: gene GSG2

HCK = system: HCK
HIPK1 = system: HIPK1
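Also: KINOMEscan scanMAX binding as percent activity remaining versus control; lower means stronger binding.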

| SMILES | Percent Control (GRK1) [%] | Percent Control (GRK2) [%] | Percent Control (GRK3) [%] | Percent Control (GRK4) [%] | Percent Control (GRK7) [%] | Percent Control (GSK3A) [%] | Percent Control (GSK3B) [%] | Percent Control (HASPIN) [%] | Percent Control (HCK) [%] | Percent Control (HIPK1) [%] |
| --- | --- | --- | --- | --- | --- | --- | --- | --- | --- | --- |
| COc1cccc(-c2c[nH]c3c(N/N=C/c4ccncc4)ncnc23)c1 [GW814408X] | 100 | 100 | 100 | 62 | 100 | 0 | 1 | 51 | 91 | 29 |
| COc1ccc2[nH]c3c4[nH]c5ccc(OC)cc5c4c4c(c3c2c1)C(=O)NC4=O [GW296115X] | 95 | 88 | 70 | 100 | 64 | 100 | 68 | 76 | 74 | 56 |
| COc1ccc2c(-c3ccnc(Nc4cccc(OC(F)(F)F)c4)n3)cnn2n1 [GW810372X] | 97 | 100 | 98 | 100 | 100 | 34 | 97 | 72 | 100 | 0.7 |
| CN(C)c1cc2c(Nc3ccc4c(cnn4Cc4ccccc4)c3)ncnc2cn1 [GW282974X] | 78 | 100 | 86 | 100 | 97 | 98 | 100 | 82 | 57 | 78 |
| CCS(=O)(=O)c1ccc(OC)c(Nc2ncc(-c3cccc(F)c3)o2)c1 [GW621970X] | 100 | 100 | 100 | 100 | 100 | 94 | 91 | 79 | 32 | 82 |
| COc1cc(N2CCN(C(C)C)CC2)ccc1Nc1nc(Nc2ccc(F)cc2C(=O)NC[C@@H](O)CO)c2cc[nH]c2n1 [GSK1392956A] | 91 | 100 | 67 | 94 | 93 | 100 | 98 | 86 | 100 | 15 |
| COc1cc(C=NNc2ncnc3c2cnn3-c2ccccc2)ccc1O [GW513184X] | 100 | 100 | 100 | 28 | 84 | 7.7 | 87 | 100 | 78 | 43 |
| Cl.O=C(Nc1ccc(Oc2ccc3[nH]c(NC(=O)c4ccccc4)nc3c2)cc1)Nc1cc(C(F)(F)F)ccc1F [GW709042A] | 99 | 100 | 97 | 100 | 100 | 100 | 99 | 92 | 71 | 94 |
| Nc1ncnc2occ(-c3ccc(NC(=O)Nc4cc(C(F)(F)F)ccc4F)cc3)c12 [GW770249X] | 100 | 100 | 98 | 100 | 100 | 23 | 100 | 100 | 74 | 51 |
| Cl.c1ccc(Cc2nc3ccc(Nc4ncnc5ccccc45)cc3[nH]2)cc1 [GR269666A] | 100 | 100 | 100 | 91 | 100 | 100 | 99 | 88 | 100 | 100 |
| COc1ccccc1-c1cc(/C=C2\C(=O)Nc3ncc(Br)cc32)cc(Br)c1O [GW442130X] | 100 | 100 | 100 | 100 | 63 | 100 | 100 | 100 | 100 | 66 |
| NS(=O)(=O)c1ccc(N/N=C2\C(=O)Nc3ccc(Cl)cc32)cc1 [GW280670X] | 100 | 100 | 100 | 100 | 100 | 54 | 91 | 97 | 100 | 98 |
| COc1ccc2cc(-c3c(-c4ccncc4)nc(-c4ccc(S(C)(=O)=O)cc4C)n3C)ccc2c1 [SB-633825] | 70 | 81 | 63 | 100 | 94 | 100 | 100 | 94 | 72 | 77 |
| CC(C)COC(=O)c1ccc2c(c1)/C(=C/Nc1ccc(S(N)(=O)=O)cc1)C(=O)N2 [GW416981X] | 86 | 100 | 100 | 43 | 100 | 45 | 71 | 18 | 100 | 88 |
| COc1cc(C)c(N(C)C(=O)CN(C)C)cc1Nc1nc(Nc2cccc(F)c2C(N)=O)c2cc[nH]c2n1 [GSK2219385] | 69 | 100 | 80 | 100 | 70 | 100 | 100 | 41 | 100 | 71 |
| CN(C)CCNC(=O)Nc1ccc(N(C)c2ccnc(Nc3ccc(CS(C)(=O)=O)cc3)n2)cc1.Cl [GW830900A] | 89 | 100 | 89 | 7.1 | 96 | 100 | 85 | 100 | 100 | 88 |
| NS(=O)(=O)c1ccc(N/N=C2\C(=O)Nc3ccc(-c4cnco4)cc32)cc1 [GW276655] | 87 | 94 | 100 | 39 | 81 | 15 | 80 | 0.3 | 95 | 35 |
| COc1cc2ncn(-c3cc(O[C@H](C)c4ccccc4Cl)c(C(N)=O)s3)c2cc1OC [GSK237701A] | 100 | 95 | 97 | 18 | 99 | 85 | 97 | 94 | 64 | 68 |
| Cl.O=S1CCN(Cc2ccc(-c3ccc4ncnc(Nc5ccc(OCc6ccccc6)c(F)c5)c4c3)o2)CC1 [GW576924A] | 98 | 100 | 100 | 100 | 100 | 100 | 100 | 96 | 100 | 100 |
| CCn1c(-c2nonc2N)nc2c(C#CC(C)(C)O)nc(OCCNC)cc21.Cl [GSK949675] | 77 | 100 | 100 | 100 | 69 | 18 | 55 | 100 | 100 | 42 |

Reference: paper PMC7826789 (International Journal of Molecular Sciences, 2021)
